Test results as given in the supplement of paper PMC10849652.
About 7,900 targets were measured; listed, in parts, are those with a hit and a random draw of the rest. About 0.6% of all pairs of compound and target were hits. A number with no mark means an inactive call.

Columns and labels:
Test in all cases: log2 fold change, soluble protein after heating vs DMSO (PISA); higher = thermal stabilisation; K562 cells, 10 uM, 30 min; active = over 0.2 and 3.5 SD of the protein, either way, in both replicates (recomputed)
[1] = compound: CS(=O)(=O)c1ccc(-c2cnc(N)c(C(=O)Nc3ccccc3)n2)cc1
Method in brief: (§1)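 K562 cells at 2×10^6 cells/mL were exposed to 10 μM compound for 30 min, then aliquots were heated for 3 min across 48°C-58°C, pooled, and extracted in PBS containing 0.5% NP-40 at 4°C. The supernatant after 21,000xg for 90 min was taken as soluble protein and measured by TMTpro 16plex LC-MS/MS with channel sums equalised. Thermal stability is reported relative to control samples, with values from duplicates. Fold changes are given on a log2 scale.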

crizotinib = compound: C[C@@H](Oc1cc(-c2cnn(C3CCNCC3)c2)cnc1N)c1c(Cl)ccc(F)c1Cl [crizotinib]
Method in brief: as §1

[2] = compound: C[C@@H]1COCCN1C2=NC(=NC(=C2)C3(CC3)S(=O)(=O)C)C4=C5C=CNC5=CC=C4
Method in brief: as §1

[3] = compound: C[C@H](C1=CC=C(C=C1)C(=O)NC2=C3C=CNC3=NC=C2)N
Method in brief: as §1

duvelisib = compound: C[C@H](Nc1ncnc2nc[nH]c12)c1cc2cccc(Cl)c2c(=O)n1-c1ccccc1 [duvelisib]
Method in brief: as §1

gandotinib = compound: Cc1cc(Nc2cc(CN3CCOCC3)c3nc(C)c(Cc4ccc(Cl)cc4F)n3n2)n[nH]1 [gandotinib]
Method in brief: as §1

tozasertib = compound: Cc1cc(Nc2cc(N3CCN(C)CC3)nc(Sc3ccc(NC(=O)C4CC4)cc3)n2)n[nH]1 [tozasertib]
Method in brief: as §1

[4] = compound: Cc1cc(SCc2sc(-c3ccc(C(F)(F)F)cc3)nc2C)ccc1OCC(=O)O
Method in brief: as §1

doramapimod = compound: Cc1ccc(-n2nc(C(C)(C)C)cc2NC(=O)Nc2ccc(OCCN3CCOCC3)c3ccccc23)cc1 [doramapimod]
Method in brief: as §1

ispinesib = compound: Cc1ccc(C(=O)N(CCCN)[C@@H](c2nc3cc(Cl)ccc3c(=O)n2Cc2ccccc2)C(C)C)cc1 [ispinesib]
Method in brief: as §1

bafetinib = compound: Cc1ccc(NC(=O)c2ccc(CN3CC[C@H](N(C)C)C3)c(C(F)(F)F)c2)cc1Nc1nccc(-c2cncnc2)n1 [bafetinib]
Method in brief: as §1

[5] = compound: Cc1cccc(CC(=O)N2CCc3c2ccc(-c2cn(C)c4ncnc(N)c24)c3F)n1
Method in brief: as §1

nilotinib = compound: Cc1cn(-c2cc(NC(=O)c3ccc(C)c(Nc4nccc(-c5cccnc5)n4)c3)cc(C(F)(F)F)c2)cn1 [nilotinib]
Method in brief: as §1

[6] = compound: Cc1nc(Nc2n[nH]c3c2CN(C(=O)N[C@H](CN(C)C)c2ccccc2)C3(C)C)c2sccc2n1
Method in brief: as §1

dasatinib = compound: Cc1nc(Nc2ncc(C(=O)Nc3c(C)cccc3Cl)s2)cc(N2CCN(CCO)CC2)n1 [dasatinib]
Method in brief: as §1

[7] = compound: Cc1ncc(-c2ccnc(Nc3ccc(S(C)(=O)=O)cc3)n2)n1C(C)C
Method in brief: as §1

[8] = compound: Cn1cc(-c2ccc3c(c2)CCN3C(=O)Cc2cccc(C(F)(F)F)c2)c2c(N)ncnc21
Method in brief: as §1

[9] = compound: Cn1cc(-c2ccc3nnc(C(F)(F)c4ccc5ncccc5c4)n3n2)cn1
Method in brief: as §1

mubritinib = compound: FC(F)(F)c1ccc(/C=C/c2nc(COc3ccc(CCCCn4ccnn4)cc3)co2)cc1 [mubritinib]
Method in brief: as §1

tipifarnib = compound: Cn1cncc1[C@@](N)(c1ccc(Cl)cc1)c1ccc2c(c1)c(-c1cccc(Cl)c1)cc(=O)n2C [tipifarnib]
Method in brief: as §1

CRYM-AS1 (UniProt A6NIL9)
log2 fold change [1]: 0.2 | log2 fold change (crizotinib): -0.077 | log2 fold change [2]: -0.132 | log2 fold change [3]: -0.08 | log2 fold change (duvelisib): -0.035 | log2 fold change (gandotinib): -0.299 | log2 fold change (tozasertib): -0.079 | log2 fold change [4]: -0.024 | log2 fold change (doramapimod): -0.144 | log2 fold change (ispinesib): 0.022 | log2 fold change (bafetinib): 0.063 | log2 fold change [5]: 0.048 | log2 fold change (nilotinib): -0.023 | log2 fold change [6]: -0.426 | log2 fold change (dasatinib): -0.108 | log2 fold change [7]: -0.28 | log2 fold change [8]: -0.015 | log2 fold change [9]: -0.189 | log2 fold change (mubritinib): 0.114

C9orf64 (UniProt Q5T6V5)
Chain of UniProt Q5T6V5 (Q5T6V5 whole entry, looked up): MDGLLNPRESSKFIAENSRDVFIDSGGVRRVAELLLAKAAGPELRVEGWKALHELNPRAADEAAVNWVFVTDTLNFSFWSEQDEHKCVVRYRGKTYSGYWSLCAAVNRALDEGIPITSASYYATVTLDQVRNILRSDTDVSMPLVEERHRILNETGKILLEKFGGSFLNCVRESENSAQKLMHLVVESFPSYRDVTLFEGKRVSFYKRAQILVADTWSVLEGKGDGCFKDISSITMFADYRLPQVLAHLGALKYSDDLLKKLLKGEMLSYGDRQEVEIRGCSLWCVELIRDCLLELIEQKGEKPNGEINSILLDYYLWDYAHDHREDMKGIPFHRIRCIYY
log2 fold change [1]: 0.049 | log2 fold change (crizotinib): -0.329 | log2 fold change [2]: 0.091 | log2 fold change [3]: 0 | log2 fold change (duvelisib): 0.096 | log2 fold change (gandotinib): -0.128 | log2 fold change (tozasertib): -0.012 | log2 fold change [4]: 0.097 | log2 fold change (doramapimod): -0.005 | log2 fold change (ispinesib): -0.207 | log2 fold change (bafetinib): 0.031 | log2 fold change [5]: 0.218 | log2 fold change (nilotinib): -0.045 | log2 fold change [6]: -0.094 | log2 fold change (dasatinib): -0.197 | log2 fold change [7]: -0.04 | log2 fold change [8]: 0.079 | log2 fold change [9]: 0.085 | log2 fold change (tipifarnib): -0.163 | log2 fold change (mubritinib): 0.282

CAMKK2 (UniProt Q96RR4)
log2 fold change [1]: 0 | log2 fold change (crizotinib): 0.106 | log2 fold change [2]: -0.045 | log2 fold change [3]: -0.182 | log2 fold change (duvelisib): 0.093 | log2 fold change (gandotinib): -0.221 | log2 fold change (tozasertib): 0.15 | log2 fold change [4]: 0 | log2 fold change (doramapimod): 0.086 | log2 fold change (ispinesib): -0.204 | log2 fold change (bafetinib): 0.04 | log2 fold change [5]: -0.144 | log2 fold change (nilotinib): -0.008 | log2 fold change [6]: 0.226 | log2 fold change (dasatinib): 0 | log2 fold change [7]: -0.14 | log2 fold change [8]: -0.083 | log2 fold change [9]: 0.102 | log2 fold change (tipifarnib): -0.076 | log2 fold change (mubritinib): -0.024

CDK8 (UniProt P49336)
Chain of UniProt P49336 (P49336 whole entry, looked up): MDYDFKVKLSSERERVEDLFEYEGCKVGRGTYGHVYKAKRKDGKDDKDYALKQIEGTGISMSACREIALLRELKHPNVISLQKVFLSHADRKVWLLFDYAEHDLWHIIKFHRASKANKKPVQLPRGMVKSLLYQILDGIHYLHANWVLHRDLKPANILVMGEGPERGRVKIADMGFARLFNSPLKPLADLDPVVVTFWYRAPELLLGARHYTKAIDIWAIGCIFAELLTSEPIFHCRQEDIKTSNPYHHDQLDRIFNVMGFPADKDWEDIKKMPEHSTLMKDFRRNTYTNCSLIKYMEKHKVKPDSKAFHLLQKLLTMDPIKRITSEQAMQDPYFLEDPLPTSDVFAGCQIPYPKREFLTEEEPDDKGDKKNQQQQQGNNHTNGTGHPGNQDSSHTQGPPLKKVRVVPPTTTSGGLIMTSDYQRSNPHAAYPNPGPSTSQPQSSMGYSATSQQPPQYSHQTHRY
log2 fold change [1]: -0.049 | log2 fold change (crizotinib): -0.029 | log2 fold change [2]: 0.033 | log2 fold change [3]: 0.248 | log2 fold change (duvelisib): -0.071 | log2 fold change (gandotinib): -0.13 | log2 fold change (tozasertib): -0.199 | log2 fold change [4]: 0.155 | log2 fold change (doramapimod): 0.425 (active) | log2 fold change (ispinesib): 0.031 | log2 fold change (bafetinib): 0.109 | log2 fold change [5]: 0.014 | log2 fold change (dasatinib): 0.067 | log2 fold change [8]: 0.057 | log2 fold change [9]: 0.018 | log2 fold change (tipifarnib): 0 | log2 fold change (mubritinib): 0.01

CLUH (UniProt O75153)
Chain of UniProt O75153 (O75153 whole entry, looked up): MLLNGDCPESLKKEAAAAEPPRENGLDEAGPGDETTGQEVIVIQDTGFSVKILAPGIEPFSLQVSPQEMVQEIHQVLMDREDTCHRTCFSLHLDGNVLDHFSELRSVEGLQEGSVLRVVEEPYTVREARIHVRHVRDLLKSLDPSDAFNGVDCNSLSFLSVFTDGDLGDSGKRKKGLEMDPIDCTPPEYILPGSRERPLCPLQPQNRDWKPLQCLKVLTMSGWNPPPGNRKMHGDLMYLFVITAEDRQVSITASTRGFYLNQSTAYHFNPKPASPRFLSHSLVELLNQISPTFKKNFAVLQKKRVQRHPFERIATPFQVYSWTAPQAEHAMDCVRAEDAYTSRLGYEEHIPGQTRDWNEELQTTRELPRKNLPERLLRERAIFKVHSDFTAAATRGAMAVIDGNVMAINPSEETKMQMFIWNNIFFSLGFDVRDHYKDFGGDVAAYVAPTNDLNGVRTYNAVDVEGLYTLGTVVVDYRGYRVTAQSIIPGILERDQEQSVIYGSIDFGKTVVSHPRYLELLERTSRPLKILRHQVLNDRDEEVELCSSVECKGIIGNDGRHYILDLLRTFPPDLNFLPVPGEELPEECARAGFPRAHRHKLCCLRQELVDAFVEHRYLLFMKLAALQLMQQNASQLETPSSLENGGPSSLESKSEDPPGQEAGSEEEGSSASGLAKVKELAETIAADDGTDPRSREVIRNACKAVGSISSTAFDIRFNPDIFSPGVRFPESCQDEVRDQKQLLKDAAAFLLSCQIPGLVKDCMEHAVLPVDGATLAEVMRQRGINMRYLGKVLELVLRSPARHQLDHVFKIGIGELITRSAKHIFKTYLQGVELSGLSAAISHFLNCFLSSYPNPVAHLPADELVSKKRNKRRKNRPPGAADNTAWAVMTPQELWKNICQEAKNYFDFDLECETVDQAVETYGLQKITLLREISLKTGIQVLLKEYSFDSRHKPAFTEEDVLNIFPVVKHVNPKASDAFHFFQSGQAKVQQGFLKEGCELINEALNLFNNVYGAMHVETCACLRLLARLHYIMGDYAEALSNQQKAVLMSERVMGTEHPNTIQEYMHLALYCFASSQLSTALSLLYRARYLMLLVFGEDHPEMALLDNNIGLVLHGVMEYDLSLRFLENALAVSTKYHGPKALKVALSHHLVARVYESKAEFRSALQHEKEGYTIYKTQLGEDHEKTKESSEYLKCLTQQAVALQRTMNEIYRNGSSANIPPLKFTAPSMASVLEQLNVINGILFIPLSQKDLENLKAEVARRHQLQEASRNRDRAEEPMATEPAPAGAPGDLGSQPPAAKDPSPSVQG
log2 fold change [1]: -0.001 | log2 fold change (crizotinib): -0.094 | log2 fold change [2]: 0.348 (active) | log2 fold change [3]: 0.094 | log2 fold change (duvelisib): 0.698 (active) | log2 fold change (gandotinib): -0.037 | log2 fold change (tozasertib): -0.024 | log2 fold change [4]: 0.01 | log2 fold change (doramapimod): 0.02 | log2 fold change (ispinesib): 0.043 | log2 fold change (bafetinib): 0.007 | log2 fold change [5]: 0.045 | log2 fold change (nilotinib): 0.191 | log2 fold change [6]: 0.108 | log2 fold change (dasatinib): -0.093 | log2 fold change [7]: -0.068 | log2 fold change [8]: 0.067 | log2 fold change [9]: 0.478 (active) | log2 fold change (tipifarnib): -0.022 | log2 fold change (mubritinib): -0.018

COCH (UniProt O43405)
Chain of UniProt O43405 (O43405 whole entry, looked up): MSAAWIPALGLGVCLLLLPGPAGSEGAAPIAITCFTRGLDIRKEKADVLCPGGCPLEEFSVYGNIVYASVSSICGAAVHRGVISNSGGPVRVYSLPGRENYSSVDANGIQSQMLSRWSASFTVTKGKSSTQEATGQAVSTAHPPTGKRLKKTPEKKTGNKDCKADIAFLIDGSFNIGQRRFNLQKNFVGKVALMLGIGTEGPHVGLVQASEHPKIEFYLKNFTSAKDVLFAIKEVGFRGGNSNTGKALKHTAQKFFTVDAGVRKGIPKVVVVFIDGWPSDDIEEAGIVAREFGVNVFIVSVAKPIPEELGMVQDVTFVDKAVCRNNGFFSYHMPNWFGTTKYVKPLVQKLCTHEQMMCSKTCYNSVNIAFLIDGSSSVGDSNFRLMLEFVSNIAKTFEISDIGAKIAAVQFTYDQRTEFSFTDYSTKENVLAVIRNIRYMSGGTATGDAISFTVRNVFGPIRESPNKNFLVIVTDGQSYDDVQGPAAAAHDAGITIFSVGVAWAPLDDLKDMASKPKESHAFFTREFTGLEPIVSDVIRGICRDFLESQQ
log2 fold change [1]: -0.051 | log2 fold change (crizotinib): -0.05 | log2 fold change [2]: -0.033 | log2 fold change [3]: -0.016 | log2 fold change (duvelisib): -0.052 | log2 fold change (gandotinib): 0.059 | log2 fold change (tozasertib): 0.154 | log2 fold change [4]: -0.053 | log2 fold change (doramapimod): 0.052 | log2 fold change (ispinesib): -0.042 | log2 fold change (bafetinib): 0.076 | log2 fold change [5]: -0.17 | log2 fold change (nilotinib): 0.2 | log2 fold change [6]: -0.288 | log2 fold change (dasatinib): 0.179 | log2 fold change [7]: -0.262 | log2 fold change [8]: -0.069 | log2 fold change [9]: -0.005 | log2 fold change (tipifarnib): 0.07 | log2 fold change (mubritinib): -0.062

CPSF1 (UniProt Q10570)
Chain of UniProt Q10570 (Q10570 whole entry, looked up): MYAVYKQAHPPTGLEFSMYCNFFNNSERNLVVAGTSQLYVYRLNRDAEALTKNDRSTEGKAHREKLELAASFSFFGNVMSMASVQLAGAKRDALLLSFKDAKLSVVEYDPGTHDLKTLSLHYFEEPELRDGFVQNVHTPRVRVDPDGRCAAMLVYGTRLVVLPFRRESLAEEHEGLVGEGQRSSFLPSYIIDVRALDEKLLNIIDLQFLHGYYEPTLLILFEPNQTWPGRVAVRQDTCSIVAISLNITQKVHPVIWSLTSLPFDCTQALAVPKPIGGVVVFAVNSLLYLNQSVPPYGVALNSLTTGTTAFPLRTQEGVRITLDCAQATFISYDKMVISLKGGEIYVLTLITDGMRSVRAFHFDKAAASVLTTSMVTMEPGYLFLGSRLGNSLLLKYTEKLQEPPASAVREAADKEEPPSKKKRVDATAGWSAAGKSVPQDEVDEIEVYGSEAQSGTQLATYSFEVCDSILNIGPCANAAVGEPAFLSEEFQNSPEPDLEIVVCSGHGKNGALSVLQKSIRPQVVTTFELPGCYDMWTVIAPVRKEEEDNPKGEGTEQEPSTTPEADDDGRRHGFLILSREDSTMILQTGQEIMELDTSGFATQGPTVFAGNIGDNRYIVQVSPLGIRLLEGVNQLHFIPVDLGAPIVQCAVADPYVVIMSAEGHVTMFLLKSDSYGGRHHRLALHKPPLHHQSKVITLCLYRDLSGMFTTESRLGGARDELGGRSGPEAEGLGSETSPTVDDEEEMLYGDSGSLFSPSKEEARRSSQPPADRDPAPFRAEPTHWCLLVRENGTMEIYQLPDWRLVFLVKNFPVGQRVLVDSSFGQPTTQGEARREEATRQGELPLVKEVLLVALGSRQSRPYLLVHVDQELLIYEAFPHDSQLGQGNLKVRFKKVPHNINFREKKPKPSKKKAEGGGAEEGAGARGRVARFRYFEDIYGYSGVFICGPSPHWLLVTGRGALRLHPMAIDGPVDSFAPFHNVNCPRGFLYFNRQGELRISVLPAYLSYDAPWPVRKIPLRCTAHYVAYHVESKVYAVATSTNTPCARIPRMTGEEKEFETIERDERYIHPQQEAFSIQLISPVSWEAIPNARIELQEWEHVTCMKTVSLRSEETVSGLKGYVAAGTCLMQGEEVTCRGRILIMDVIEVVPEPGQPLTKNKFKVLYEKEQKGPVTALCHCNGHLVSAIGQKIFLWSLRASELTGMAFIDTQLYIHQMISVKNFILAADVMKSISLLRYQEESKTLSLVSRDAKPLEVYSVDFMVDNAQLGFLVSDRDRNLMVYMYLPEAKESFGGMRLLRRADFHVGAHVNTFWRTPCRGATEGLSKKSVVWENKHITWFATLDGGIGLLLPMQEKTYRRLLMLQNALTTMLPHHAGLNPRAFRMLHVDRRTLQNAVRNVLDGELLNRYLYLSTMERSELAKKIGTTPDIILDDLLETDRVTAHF
log2 fold change [1]: -0.015 | log2 fold change (crizotinib): -0.021 | log2 fold change [2]: -0.185 | log2 fold change [3]: 0.048 | log2 fold change (duvelisib): 0.064 | log2 fold change (gandotinib): -0.068 | log2 fold change (tozasertib): -0.032 | log2 fold change [4]: 0.161 | log2 fold change (doramapimod): 0.09 | log2 fold change (ispinesib): 0.036 | log2 fold change (bafetinib): 0.026 | log2 fold change [5]: -0.007 | log2 fold change (nilotinib): 0.065 | log2 fold change [6]: -0.002 | log2 fold change (dasatinib): -0.037 | log2 fold change [7]: -0.014 | log2 fold change [8]: -0.077 | log2 fold change [9]: -0.14 | log2 fold change (tipifarnib): 0.026 | log2 fold change (mubritinib): -0.007

CD81 (UniProt P60033)
log2 fold change [1]: -0.03 | log2 fold change (crizotinib): 0.162 | log2 fold change [2]: 0.107 | log2 fold change [3]: -0.232 | log2 fold change (duvelisib): -0.041 | log2 fold change (gandotinib): 0.019 | log2 fold change (tozasertib): -0.007 | log2 fold change [4]: -0.084 | log2 fold change (doramapimod): -0.025 | log2 fold change (ispinesib): 0.207 | log2 fold change (bafetinib): 0.089 | log2 fold change [5]: -0.026 | log2 fold change (nilotinib): 0.051 | log2 fold change [6]: 0.016 | log2 fold change (dasatinib): 0.079 | log2 fold change [7]: -0.015 | log2 fold change [8]: 0.108 | log2 fold change [9]: 0.131 | log2 fold change (tipifarnib): 0.041 | log2 fold change (mubritinib): 0.05

COASY isoform 2 (UniProt Q13057)
Chain of UniProt Q13057 (Q13057 whole entry, looked up): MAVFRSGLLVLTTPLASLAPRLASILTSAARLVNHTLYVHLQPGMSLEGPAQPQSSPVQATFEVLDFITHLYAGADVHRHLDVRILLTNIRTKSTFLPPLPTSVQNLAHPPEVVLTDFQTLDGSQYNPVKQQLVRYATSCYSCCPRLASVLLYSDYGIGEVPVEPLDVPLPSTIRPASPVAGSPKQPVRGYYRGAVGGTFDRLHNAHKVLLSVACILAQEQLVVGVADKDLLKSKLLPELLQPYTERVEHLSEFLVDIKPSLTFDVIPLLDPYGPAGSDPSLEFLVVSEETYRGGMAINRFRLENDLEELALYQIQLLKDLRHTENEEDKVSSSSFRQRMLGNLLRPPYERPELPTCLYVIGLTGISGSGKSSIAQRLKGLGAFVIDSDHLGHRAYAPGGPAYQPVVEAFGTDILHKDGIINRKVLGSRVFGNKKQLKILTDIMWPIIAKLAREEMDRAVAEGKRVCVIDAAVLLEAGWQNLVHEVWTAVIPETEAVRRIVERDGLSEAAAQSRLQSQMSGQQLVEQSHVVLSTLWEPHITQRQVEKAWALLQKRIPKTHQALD
log2 fold change [1]: -0.052 | log2 fold change (crizotinib): -0.071 | log2 fold change [2]: 0.133 | log2 fold change [3]: -0.09 | log2 fold change (duvelisib): 0.058 | log2 fold change (gandotinib): -0.058 | log2 fold change (tozasertib): -0.031 | log2 fold change [4]: 0.045 | log2 fold change (doramapimod): -0.063 | log2 fold change (ispinesib): -0.057 | log2 fold change (bafetinib): -0.009 | log2 fold change [5]: 0.089 | log2 fold change (nilotinib): -0.19 | log2 fold change [6]: 0.001 | log2 fold change (dasatinib): -0.132 | log2 fold change [7]: 0.005 | log2 fold change [8]: 0.037 | log2 fold change [9]: -0.062 | log2 fold change (tipifarnib): -0.102 | log2 fold change (mubritinib): -0.196

CPSF6 isoform 2 (UniProt Q16630)
log2 fold change [1]: -0.014 | log2 fold change (crizotinib): -0.025 | log2 fold change [2]: 0.075 | log2 fold change [3]: -0.292 (active) | log2 fold change (duvelisib): -0.004 | log2 fold change (gandotinib): -0.034 | log2 fold change (tozasertib): -0.03 | log2 fold change [4]: -0.012 | log2 fold change (doramapimod): 0.004 | log2 fold change (ispinesib): 0.11 | log2 fold change (bafetinib): 0.079 | log2 fold change [5]: -0.136 | log2 fold change (nilotinib): 0.06 | log2 fold change [6]: -1.43 (active) | log2 fold change (dasatinib): 0.009 | log2 fold change [7]: 0.014 | log2 fold change [8]: 0.039 | log2 fold change [9]: -0.008 | log2 fold change (tipifarnib): 0.031 | log2 fold change (mubritinib): 0.006

CETN3 (UniProt O15182)
Chain of UniProt O15182 (O15182 whole entry, looked up): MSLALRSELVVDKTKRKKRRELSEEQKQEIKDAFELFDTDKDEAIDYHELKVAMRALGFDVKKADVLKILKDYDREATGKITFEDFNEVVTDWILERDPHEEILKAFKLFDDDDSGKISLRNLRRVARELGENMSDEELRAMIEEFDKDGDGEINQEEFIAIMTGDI
log2 fold change [1]: -0.018 | log2 fold change (crizotinib): 0.014 | log2 fold change [2]: -0.084 | log2 fold change [3]: -0.071 | log2 fold change (duvelisib): 0.057 | log2 fold change (gandotinib): 0.094 | log2 fold change (tozasertib): 0.037 | log2 fold change [4]: -0.094 | log2 fold change (doramapimod): -0.018 | log2 fold change (ispinesib): 0 | log2 fold change (bafetinib): -0.052 | log2 fold change [5]: -0.249 (active) | log2 fold change (nilotinib): -0.051 | log2 fold change [6]: 0.04 | log2 fold change (dasatinib): 0.068 | log2 fold change [7]: -0.013 | log2 fold change [8]: -0.026 | log2 fold change [9]: -0.006 | log2 fold change (tipifarnib): 0.086 | log2 fold change (mubritinib): 0.112

CHCHD4 isoform 2 (UniProt Q8N4Q1)
Chain of UniProt Q8N4Q1 (Q8N4Q1 whole entry, looked up): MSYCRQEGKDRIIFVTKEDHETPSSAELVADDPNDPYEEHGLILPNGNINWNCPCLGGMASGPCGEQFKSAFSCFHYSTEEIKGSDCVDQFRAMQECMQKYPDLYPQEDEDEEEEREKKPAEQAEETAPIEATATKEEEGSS
log2 fold change [1]: -0.041 | log2 fold change (crizotinib): 0.017 | log2 fold change [2]: 0.156 | log2 fold change [3]: -0.272 | log2 fold change (duvelisib): -0.217 | log2 fold change (gandotinib): -0.079 | log2 fold change (tozasertib): 0.182 | log2 fold change [4]: 0.022 | log2 fold change (doramapimod): 0.069 | log2 fold change (ispinesib): -0.074 | log2 fold change (bafetinib): 0 | log2 fold change [5]: 0.764 (active) | log2 fold change (nilotinib): -0.054 | log2 fold change [6]: -0.015 | log2 fold change (dasatinib): -0.121 | log2 fold change [7]: -0.039 | log2 fold change [8]: -0.185 | log2 fold change [9]: -0.059 | log2 fold change (tipifarnib): -0.208 | log2 fold change (mubritinib): 0
